Measured values: PubChem BioAssay (EPA / NIEHS)
Several values for one entry are separate records, joined by “and”; a condition that tells them apart may be missing. Equal values may be shown once. Some structures have more than one record in an assay (separate samples or runs), and their calls can disagree. Activity calls are given as the source filed them. How the source made its calls: active means hit-call score of the fitted dose curve at least 0.9, where 1 is the maximum; inactive means score below 0.9.

How the values were obtained:
[1] = read-out: Matrix Metallopeptidase 9 (MMP9), MMP9 (gene 4318); experiment: BSK_BE3C_MMP9: BioMAP Diversity Plus: BE3C Assay for Matrix Metallopeptidase 9 (MMP9) Biomarker Activity (AID 2284283); conditions: primary human bronchial epithelial cells
Method in brief: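 MMP9 is measured by ELISA after a 24 h compound exposure of primary human bronchial epithelial cultures. Parallel SRB staining gives overt cytotoxicity. Values fitted in the positive direction against DMSO.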

[2] = read-out: Plasminogen activator inhibitor-1 (PAI1), SERPINE1 (gene 5054); experiment: BSK_CASM3C_PAI1: BioMAP Diversity Plus: CASM3C Assay for Plasminogen activator inhibitor-1 (PAI1) Biomarker Activity (AID 2284284); conditions: primary human coronary artery smooth muscle cells;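 further: PAI-1 protein level measured by ELISA 24 h after dosing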
[3] = read-out: Monocyte Chemoattractant Protein-1 (MCP1), CCL2 (gene 6347); experiment: BSK_hDFCGF_MCP1: BioMAP Diversity Plus: hDFCGF Assay for Monocyte Chemoattractant Protein-1 (MCP1) Biomarker Activity (AID 2284285); conditions: primary human foreskin fibroblasts
Method in brief: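 MCP-1 ELISA readout was taken 24 hours after dosing primary human dermal fibroblasts in the hDFCGF system, with DMSO as baseline. Parallel sulforhodamine B staining of total protein tracked overt cytotoxicity.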

[4] = read-out: Vascular cell adhesion molecule 1 (VCAM1), VCAM1 (gene 7412); experiment: BSK_IMphg_VCAM1: BioMAP Diversity Plus: IMphg Assay for Vascular cell adhesion molecule 1 (VCAM1) Biomarker Activity (AID 2284286); conditions: primary human endothelial cells with macrophages
Method in brief: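 ELISA read-out of VCAM-1 on venular endothelial cell/macrophage co-cultures at 24 h post-treatment, with DMSO as baseline and positive-direction fitting. Parallel sulforhodamine B total-protein staining (560 nm) served as the overt cytotoxicity measure.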

[5] = read-out: Intercellular Adhesion Molecule 1 (ICAM1), ICAM1 (gene 3383); experiment: BSK_hDFCGF_ICAM1: BioMAP Diversity Plus: hDFCGF Assay for Intercellular Adhesion Molecule 1 (ICAM1) Biomarker Activity (AID 2284287); conditions: primary human foreskin fibroblasts
Method in brief: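 ICAM-1 ELISA readout 24 h after dosing, DMSO as baseline, in human dermal foreskin fibroblast cultures. Cytotoxicity checked in parallel wells by SRB staining (0.1% SRB, 10% TCA fixation, 560 nm).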

[6] = read-out: TIMP metallopeptidase inhibitor 2 (TIMP2), TIMP2 (gene 7077); experiment: BSK_hDFCGF_TIMP2: BioMAP Diversity Plus: hDFCGF Assay for TIMP metallopeptidase inhibitor 2 (TIMP2) Biomarker Activity (AID 2284289); conditions: primary human foreskin fibroblasts
Method in brief: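 Primary human foreskin fibroblasts in the hDFCGF system, dosed for 24 h; TIMP-2 level measured by ELISA, fitted in the positive direction against DMSO; cytotoxicity checked in parallel by sulforhodamine B total protein staining.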

[7] = read-out: Interleukin-1 alpha (IL1a), IL1A (gene 3552); experiment: BSK_IMphg_IL1a: BioMAP Diversity Plus: IMphg Assay for Interleukin-1 alpha (IL1a) Biomarker Activity (AID 2284290); conditions: primary human endothelial cells with macrophages
Method in brief: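 IL-1α is quantified by ELISA at 24 h in the endothelial/macrophage IMphg co-culture, with gain of signal fitted relative to DMSO. Parallel SRB total-protein staining flags overt toxicity.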

[8] = read-out: E-selectin (Homo sapiens) (UniProt P16581); experiment: BSK_IMphg_ESelectin: BioMAP Diversity Plus: IMphg Assay for Eselectin Biomarker Activity (AID 2284291); conditions: primary human endothelial cells with macrophages
Method in brief: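 Analysed against DMSO baseline in the positive fitting direction, this endpoint is an ELISA read of E-selectin. It comes from human venular endothelial cells co-cultured with macrophages, sampled 24 h post-dose.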

CD40, CD40 (gene 958) = experiment: BSK_IMphg_CD40: BioMAP Diversity Plus: IMphg Assay for CD40 Biomarker Activity (AID 2284288); conditions: primary human endothelial cells with macrophages
Method in brief: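 ELISA read-out of cell-surface CD40 at 24 h in human venular endothelial cell/macrophage co-cultures. Activity fitted in the positive direction against DMSO; parallel SRB staining (560 nm) gauges overt cytotoxicity.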

[9] = BSK_IMphg_SRB: Viability Assessment in the BioMAP Diversity Plus: IMphg Assay (AID 2284292); conditions: primary human endothelial cells with macrophages;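 further: measured one day after compound addition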
Method in brief: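 SRB viability endpoint: cultures of human endothelial cells plus macrophages fixed with 10% TCA, stained with 0.1% SRB, read at 560 nm 24 h post-dosing. Only gain-of-signal fitted, relative to DMSO.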

Chain of E-selectin (Homo sapiens) (P16581 whole entry, looked up): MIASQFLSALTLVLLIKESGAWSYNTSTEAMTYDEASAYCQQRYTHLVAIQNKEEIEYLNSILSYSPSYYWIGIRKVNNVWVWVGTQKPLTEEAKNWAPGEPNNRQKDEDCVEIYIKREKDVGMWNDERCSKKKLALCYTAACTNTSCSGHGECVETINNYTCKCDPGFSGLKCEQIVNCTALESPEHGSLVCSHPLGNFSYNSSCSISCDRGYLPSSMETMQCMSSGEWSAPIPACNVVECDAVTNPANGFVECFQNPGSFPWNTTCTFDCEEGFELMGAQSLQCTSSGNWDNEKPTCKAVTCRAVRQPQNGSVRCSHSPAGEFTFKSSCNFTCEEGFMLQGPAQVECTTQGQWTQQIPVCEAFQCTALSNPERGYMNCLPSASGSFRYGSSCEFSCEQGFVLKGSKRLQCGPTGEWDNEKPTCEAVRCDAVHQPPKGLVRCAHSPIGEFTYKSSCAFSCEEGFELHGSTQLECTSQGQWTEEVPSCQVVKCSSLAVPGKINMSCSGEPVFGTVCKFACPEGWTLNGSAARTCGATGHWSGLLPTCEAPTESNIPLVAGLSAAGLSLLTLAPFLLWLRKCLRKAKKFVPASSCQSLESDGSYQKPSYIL

Row | Compound | AC50 [1] | outcome [1] | AC50 [2] | outcome [2] | AC50 [3] | AC50 [4] | outcome [4] | AC50 [5] | AC50 [6] | outcome [6] | outcome [7] | outcome [8] | outcome [3] | outcome [5] | outcome (CD40, CD40 (gene 958)) | outcome [9] | AC50 (CD40, CD40 (gene 958)) | AC50 [8] | AC50 [9] | AC50 [7]
1 | FC(F)(I)C(F)(F)C(F)(F)C(F)(F)I | 56.5 µM (active) and 55.2 µM (active) | inactive | 45.7 µM (active) and 49.4 µM (active) | inactive | 52.1 µM (active) and 46.6 µM (active) and 47 µM (active) | 54 µM (active) | inactive | 49.8 µM (active) and 46 µM (active) and 53.4 µM (active) | 46 µM (active) | inactive | inactive | inactive |  |  |  |  |  |  |  | 
2 | O=C(O)C(F)(F)C(F)(F)C(F)(F)C(F)(F)C(F)(F)C(F)(F)C(F)(F)C(F)(F)Cl | 42.9 µM (active) and 40.4 µM (active) |  |  | inactive | 44.4 µM (active) and 47 µM (active) | 48.5 µM (active) and 45.7 µM (active) |  | 14.1 µM (active) and 8.21 µM (active) | 6.54 µM (active) | inactive | inactive | inactive |  |  |  |  |  |  |  | 
3 | CCCCCCCCC(F)(F)C(F)(F)C(F)(F)C(F)(F)C(F)(F)C(F)(F)F |  | inactive |  | inactive |  |  | inactive |  |  | inactive | inactive | inactive | inactive | inactive | inactive | inactive |  |  |  | 
4 | FC(F)(F)C(F)(F)C(F)(F)C(F)(F)C(F)(F)C(F)(F)C(F)(F)C(F)(F)CCS |  | inactive |  | inactive | 1.2 µM (active) |  | inactive |  | 0.0245 µM (active) | inactive | inactive | inactive | inactive | inactive |  |  |  |  |  | 
5 | OCCCC(F)(F)C(F)(F)C(F)(F)C(F)(F)C(F)(F)C(F)(F)C(F)(F)F | 47.3 µM (active) and 55.3 µM (active) |  | 45.3 µM (active) and 48.2 µM (active) |  | 16.1 µM (active) and 17.6 µM (active) | 54.6 µM (active) | inactive | 18.3 µM (active) and 20.1 µM (active) | 14.4 µM (active) and 16.8 µM (active) |  | inactive | inactive |  |  |  |  | 42.5 µM (active) and 53 µM (active) | 45.4 µM (active) | 51.8 µM (active) and 47.2 µM (active) | 
6 | N=C(N)C(F)(F)C(F)(F)C(F)(F)C(F)(F)C(F)(F)C(F)(F)C(F)(F)F |  | inactive |  | inactive | 43.8 µM (active) | 41.4 µM (active) | inactive | 30 µM (active) | 30 µM (active) | inactive | inactive | inactive | inactive | inactive |  | inactive |  |  |  | 
7 | O=C(O)C(F)(F)C(F)(F)C(F)(F)C(F)(F)C(F)(F)C(F)(F)C(F)(F)C(F)(F)C(F)(F)C(F)(F)C(F)(F)C(F)(F)F |  | inactive |  | inactive |  | 15.2 µM (active) and 19.4 µM (active) |  | 8.71 µM (active) |  | inactive | inactive | inactive | inactive | inactive |  |  | 13.3 µM (active) and 16.4 µM (active) |  |  | 
8 | O=S(=O)(OCCOC(F)(F)F)C(F)(F)F |  | inactive |  | inactive |  |  | inactive |  |  | inactive | inactive | inactive | inactive | inactive | inactive |  |  |  |  | 
9 | O=C(Cl)C(F)(F)C(F)(F)C(F)(F)C(F)(F)C(F)(F)C(F)(F)C(F)(F)C(F)(F)F | 55.1 µM (active) and 54.8 µM (active) |  |  | inactive | 49.5 µM (active) and 46.4 µM (active) | 35.9 µM (active) and 46.8 µM (active) and 46.3 µM (active) |  | 16.5 µM (active) and 19.9 µM (active) | 1.59 µM (active) | inactive | inactive | inactive | inactive | inactive |  |  |  | 40.2 µM (active) |  | 
10 | C=CC(=O)OCC(F)(F)C(F)(F)C(F)(F)C(F)(F)COC(=O)C=C | 7.28 µM (active) and 11.8 µM (active) |  | 53.7 µM (active) and 53.4 µM (active) |  | 7.35 µM (active) and 7.89 µM (active) | 30.4 µM (active) and 23.4 µM (active) |  | 10.6 µM (active) and 10.3 µM (active) | 12.4 µM (active) and 12.7 µM (active) |  | inactive |  |  |  |  |  | 18.8 µM (active) and 25 µM (active) | 25.1 µM (active) and 31.3 µM (active) |  | 30 µM (active)
11 | O=C(O)C(F)(F)C(F)(F)C(F)(F)C(F)(F)C(F)(F)C(F)(F)C(F)(F)C(F)(F)C(F)(F)C(F)F | 14.2 µM (active) and 10.6 µM (active) |  |  | inactive | 23.4 µM (active) and 42 µM (active) | 52.7 µM (active) | inactive | 14.5 µM (active) |  | inactive | inactive | inactive |  | inactive |  |  |  |  | 55.7 µM (active) and 50.4 µM (active) | 
12 | OCC(F)(F)C(F)(F)C(F)(F)C(F)(F)C(F)(F)C(F)F |  | inactive |  | inactive |  |  | inactive |  |  | inactive | inactive | inactive | inactive | inactive |  |  |  |  |  | 23.4 µM (active)
